{"source": "PubChem BioAssay AID1259343", "about": "(VanderVen Lab, College of Veterinary Medicine, Cornell …, 2017)", "note": "Among all 6,200 compounds or so, about 2,900 (47%) were called active. The set was probably picked from earlier hits. The list shows a part of the results. Values without a mark were called inactive. Rule as the data show it: active = inhibition above about 50%; inactive = the rest.", "data": [{"experiment": "Mycobacterium tuberculosis growth inhibition, primary screen (AID 1259343)", "conditions": "inhibition: at 10 µM, stronger effect = higher value; outcome: 10 uM", "values": [{"smiles": "CCc1c(C)nc(-n2nc(C)cc2NC(=O)Cc2ccc([N+](=O)[O-])cc2)[nH]c1=O", "inhibition": "78.5% (active)"}, {"smiles": "CCCS(=O)(=O)N1CCc2[nH]c3ccc(F)cc3c2C1", "inhibition": "22.7%"}, {"smiles": "Cc1ccn2c(=O)nc(SCc3ccc(Cl)c(Cl)c3)nc2c1", "inhibition": "59% (active)"}, {"smiles": "O=c1cc(C(F)(F)F)c2ccc(OS(=O)(=O)c3ccc(F)c(F)c3)cc2o1", "inhibition": "1.62%"}, {"smiles": "CCOc1ccc(N=C2NC(=O)C(CC(=O)c3ccccc3)S2)cc1", "note": "(stereo not given)", "inhibition": "54.9% (active)"}, {"smiles": "N#CCCSc1nc2ccc([N+](=O)[O-])cc2s1", "inhibition": "52% (active)"}, {"smiles": "CCOC(=O)c1ccc(NC(=O)N2CCc3nc(Cc4ccccc4OC)nc(N4CCOCC4)c3C2)cc1", "inhibition": "61.8% (active)"}, {"smiles": "N#CC(Cc1ccccc1)NC(=O)/C=C/c1ccccc1Br", "note": "(stereo not given)", "inhibition": "88.1% (active)"}, {"smiles": "CCN1c2ccccc2N(C)[C@]1(C)c1ccccc1", "inhibition": "68.3% (active)"}, {"smiles": "O=C1C(=Cc2cc(Br)cs2)COc2ccccc21", "inhibition": "63.5% (active)"}, {"smiles": "Cc1ccc(C2CC2C(=O)NS(=O)(=O)c2ccc(F)cc2)s1", "note": "(stereo not given)", "inhibition": "-6%"}, {"smiles": "Cc1sc(NC(=O)CC(C)(C)CC(=O)Nc2sc(C)c(C)c2C(=O)O)c(C(=O)O)c1C", "inhibition": "29.4%"}, {"smiles": "Nc1cc(S(=O)(=O)Nc2ccc(Br)cc2)ccc1Cl", "inhibition": "30%"}, {"smiles": "c1cc2c(cc1-c1csc(NCC3CCC3)n1)OCCCO2", "inhibition": "3.11%"}, {"smiles": "O=S(=O)(c1ccc(F)c(F)c1)N1CCN(c2ccc(O)cc2)CC1", "inhibition": "56.7% (active)"}, {"smiles": "COCCn1c(=S)[nH]c2sc3c(c2c1=O)CCC(C)C3", "note": "(stereo not given)", "inhibition": "-21.7%"}, {"smiles": "N#CCOc1ccc(CNc2ncc(Br)cn2)cc1", "inhibition": "33.8%"}, {"smiles": "O=C(O)CCN(Cc1ccco1)c1nc(-c2cccc(Br)c2)nc2ccccc12", "inhibition": "2.99%"}, {"smiles": "COc1c2ccccc2nc2occc12", "inhibition": "89.7% (active)"}, {"smiles": "CCC(CO)NC(=S)N=P(c1ccccc1)(N(CC)CC)N(CC)CC", "note": "(stereo not given)", "inhibition": "81.6% (active)"}, {"smiles": "Cc1ccc(-c2csc(N)n2)cc1", "inhibition": "101% (active)"}, {"smiles": "CC(C)c1ccc(C2N=C(N)Nc3nc4ccccc4n32)cc1", "note": "(stereo not given)", "inhibition": "13.8%"}, {"smiles": "CN(c1ccccc1)c1nc2ccsc2c(=O)s1", "inhibition": "58.2% (active)"}, {"smiles": "O=S(=O)(NC(C1CC1)C1CC1)c1cccc(Br)c1", "inhibition": "14.3%"}, {"smiles": "O=C(NC1CC1)c1ccc(Oc2ccc(Br)cc2)nc1", "inhibition": "16.1%"}, {"smiles": "O=C(Nc1cccc(OCc2ccccn2)c1)C1CC1", "inhibition": "18.7%"}, {"smiles": "CN(Cc1cccc(Cn2cccn2)c1)Cc1cc(-c2ccccc2)no1", "inhibition": "61.2% (active)"}, {"smiles": "Fc1ccccc1CCNc1ncnc2ccc(Cl)cc12", "inhibition": "60.7% (active)"}, {"smiles": "CN(Cc1ccc(F)cc1F)C(=O)NCc1cccc(C(F)(F)F)c1", "inhibition": "91% (active)"}, {"smiles": "Cc1ccc(S(=O)(=O)NCC2COc3ccccc3C2)cc1F", "note": "(stereo not given)", "inhibition": "-9.55%"}, {"smiles": "C=C(C)CNC(=S)NN=C(C)c1ccc(Cl)s1", "inhibition": "102% (active)"}, {"smiles": "C=CCSc1nc2sc(C(=O)O)c(C)c2c(=O)[nH]1", "inhibition": "26.3%"}, {"smiles": "CSc1nc2cc(NC(=S)NC(=O)c3ccccc3)ccc2s1", "inhibition": "91.3% (active)"}, {"smiles": "CN(C)P(=Nc1ccc([N+](=O)[O-])cc1Br)(N(C)C)C(C)(C)C", "inhibition": "11%"}, {"smiles": "FC(F)(F)C1CCCN(c2nsc3ccccc23)C1", "note": "(stereo not given)", "inhibition": "101% (active)"}, {"smiles": "O=C1NC(=O)C(Nc2ccc(I)cc2)S1", "note": "(stereo not given)", "inhibition": "27.9%"}, {"smiles": "O=C1N(c2ccc(Cl)cc2)C(c2ccc3c(c2)OCO3)C1(F)F", "note": "(stereo not given)", "inhibition": "78.8% (active)"}, {"smiles": "CC(C)(C)n1ncc(NCc2cccc3c2OCO3)c(Cl)c1=O", "inhibition": "27.4%"}, {"smiles": "Cc1cc(Cl)ccc1OCC(O)CN1CCN(c2ccccc2)CC1", "note": "(stereo not given)", "inhibition": "51.6% (active)"}, {"smiles": "O=C(CCC(F)(F)F)N1CCC(CO)(CCc2ccccc2)CC1", "inhibition": "25.8%"}, {"smiles": "COc1cc(NC(=O)CN2CCC(n3ccnc3)C2)ccc1Cl", "note": "(stereo not given)", "inhibition": "85.6% (active)"}, {"smiles": "Cc1ccccc1C(=O)OC1CCCN(C)C1", "note": "(stereo not given)", "inhibition": "-3.69%"}, {"smiles": "O=C(Nc1ccc(-c2cscn2)cc1)C1CCCN(Cc2ccon2)C1", "note": "(stereo not given)", "inhibition": "inactive"}, {"smiles": "O=c1cnc2ccccc2n1CCOc1ccc(Br)cc1", "inhibition": "22.6%"}, {"smiles": "CCOC(=O)c1nn(-c2cccc(Cl)c2)c2nc(-c3cccs3)c(C#N)c(=O)n12", "inhibition": "52.1% (active)"}, {"smiles": "CN1CCCc2cc(NC(=O)NCCC(=O)NC3CCCC3)ccc21", "inhibition": "0.23%"}, {"smiles": "CNc1nc2cnc(Nc3ccc(Oc4ccccc4)cc3)cc2n1CCOC", "inhibition": "69.3% (active)"}, {"smiles": "CC(=O)c1ccc(C(=O)Nc2sc3c(c2-c2nc4ccccc4s2)CCN(C)C3)cc1", "inhibition": "83.8% (active)"}, {"smiles": "Fc1ccc(C=Cc2ccc3ccccc3n2)cc1", "inhibition": "32.5%"}, {"smiles": "COc1ccc(C2c3cccn3CCN2C(=O)Nc2cccs2)cc1", "note": "(stereo not given)", "inhibition": "-1.32%"}, {"smiles": "CCC1CCCCN1C(=O)c1ccc(-c2ccc(F)cc2)s1", "note": "(stereo not given)", "inhibition": "94.5% (active)"}, {"smiles": "CCc1ccccc1Oc1nc(NC(C)C)nc2ccsc12", "inhibition": "31.8%"}, {"smiles": "CS(=O)(=O)NC(=O)c1ccc(Oc2ccc(F)cc2F)cc1", "inhibition": "72.8% (active)"}, {"smiles": "Cc1nc(N2CCNC(=O)C2)c2c(CC(C)C)csc2n1", "inhibition": "-15.6%"}, {"smiles": "CC1CN(c2ccc(-c3nnc(Br)s3)cc2)CC(C)(C)O1", "note": "(stereo not given)", "inhibition": "10.5%"}, {"smiles": "Cc1cc(C2=NNC(=NC3CC3)SC2)c(C)n1-c1ccccc1F", "inhibition": "95.9% (active)"}, {"smiles": "NC(=S)COc1ccc(F)cc1", "inhibition": "77.8% (active)"}, {"smiles": "Cc1occc1-c1nnc(SCc2nnc(-c3ccco3)o2)o1", "inhibition": "92.5% (active)"}, {"smiles": "C(=NN1CCOCC1)c1cn(-c2ccccc2)nc1-c1cc2ccccc2o1", "inhibition": "88.6% (active)"}, {"smiles": "Cc1nc2scc(-c3cccs3)c2c(=S)[nH]1", "inhibition": "85.4% (active)"}, {"smiles": "CCOc1cccc(-c2cnc(NC(C)=O)cn2)c1", "inhibition": "23.7%"}, {"smiles": "O=[N+]([O-])c1ccc(N2CCCCC2)cc1", "inhibition": "48.6%"}, {"smiles": "O=C(Nc1cccc(-c2cccc(Cl)c2)c1)C1CCN(C(=O)C2CCCO2)CC1", "note": "(stereo not given)", "inhibition": "9.39%"}, {"smiles": "Cc1csc(C(C#N)C(=O)Nc2ccccc2)n1", "note": "(stereo not given)", "inhibition": "-32.9%"}, {"smiles": "O=C(c1cc(COc2ccc(-n3cncn3)cc2)on1)N1CCC(c2ccncc2)CC1", "inhibition": "35.6%"}, {"smiles": "COC(=O)c1cc(-c2ccc3c(c2)CC(C)O3)on1", "note": "(stereo not given)", "inhibition": "45.8%"}, {"smiles": "Cc1nc(-n2nc(-c3ccco3)cc2NC(=O)c2c(F)cccc2F)[nH]c(=O)c1C", "inhibition": "99.8% (active)"}, {"smiles": "CCN1CCN(C(C)CNc2nc3ccccc3s2)CC1", "note": "(stereo not given)", "inhibition": "-41.8%"}, {"smiles": "OCc1ccccc1-c1ccc(-c2nc(CCc3ccccc3)no2)cn1", "inhibition": "75.2% (active)"}, {"smiles": "CCCCCCn1c(N2CCN(c3ccccc3)CC2)nc2c1c(=O)n(C)c(=O)n2C", "inhibition": "81.9% (active)"}, {"smiles": "NC(=O)c1csc(CNc2ccc(F)cc2)c1", "inhibition": "68.7% (active)"}, {"smiles": "O=S(=O)(CCSc1ccccn1)c1nc2ccccc2s1", "inhibition": "101% (active)"}, {"smiles": "O=C1C(=Cc2ccc(F)cc2)CSc2ccc(F)cc21", "inhibition": "21.3%"}, {"smiles": "O=C(N1CCc2ccccc2C1)N1c2ccccc2Sc2ccccc21", "inhibition": "-20%"}, {"smiles": "Cc1noc(CNc2cc(Cl)ccc2Oc2ccccc2)n1", "inhibition": "33.9%"}, {"smiles": "CC(=O)Nc1ccc(/C=C2\\C(=O)c3c(O)ccc(Cl)c3C2C)cc1", "note": "(stereo not given)", "inhibition": "28.3%"}, {"smiles": "Clc1cccc(-c2csc(NC3CC3)n2)c1", "inhibition": "44.2%"}, {"smiles": "O=S(=O)(CCCOc1ccc2c(c1)OCO2)N1CCCCCC1", "inhibition": "86% (active)"}, {"smiles": "CN(C)N=Nc1nc[nH]c1C(N)=O", "inhibition": "70% (active)"}, {"smiles": "CCOc1ccc2nc(NC(=O)c3ccc(C)o3)sc2c1", "inhibition": "25.2%"}, {"smiles": "COc1ccc(-c2noc(CN3CCCC(C(=O)c4ccccc4)C3)n2)cc1", "note": "(stereo not given)", "inhibition": "27.8%"}, {"smiles": "CCc1ccc(NC(=O)c2ccc(CN3CCCC3=O)cc2)cc1", "inhibition": "73.2% (active)"}, {"smiles": "COc1cc(C=NOCc2cccc3ccccc23)ccc1OC(F)F", "inhibition": "52.4% (active)"}, {"smiles": "O=c1c2cnc(N3CCOCC3)nc2ccn1-c1ccc(Cl)c(Cl)c1", "inhibition": "12.3%"}, {"smiles": "c1ccc(-c2cnnc(N3CCCCCCC3)n2)cc1", "inhibition": "48.8%"}, {"smiles": "COC(=O)CCc1c(C)nn(-c2nc(C)cc(=O)[nH]2)c1C", "inhibition": "43.3%"}, {"smiles": "CCOc1cc(C=CC(=O)c2ccc(Cl)cc2)ccc1O", "inhibition": "54% (active)"}, {"smiles": "CCCc1cc(=O)[nH]c(-n2nc(C)cc2NC(=O)C2c3ccccc3Oc3ccccc32)n1", "inhibition": "99% (active)"}, {"smiles": "NC(Cc1ccc(F)cc1)c1csc(Nc2nccc(C(F)(F)F)n2)n1", "note": "(stereo not given)", "inhibition": "66.7% (active)"}, {"smiles": "Fc1cccc(NCCc2ccc(-n3cccn3)cc2)n1", "inhibition": "67.5% (active)"}, {"smiles": "Clc1ccc(C2=Nn3c(nnc3C3CCCCC3)SC2)c(Cl)c1", "inhibition": "-20.9%"}, {"smiles": "Clc1ccc(CSc2nnc(-c3ccco3)o2)c(Cl)c1", "inhibition": "-6.93%"}, {"smiles": "COc1ccc(N2COc3cc4c(cc3C2)OCO4)cc1", "inhibition": "87.2% (active)"}, {"smiles": "Clc1ccccc1CSc1ncnc2c1nnn2Cc1ccccc1", "inhibition": "-14.6%"}, {"smiles": "CCCCn1c(O)c(C=Nc2ccc(CC)cc2)c(C)c(C#N)c1=O", "inhibition": "24.8%"}, {"smiles": "COC(=O)CC1CC(=O)C2C(=O)c3c(OC)ccc(Br)c3C2C1", "note": "(stereo not given)", "inhibition": "28.1%"}, {"smiles": "N#Cc1c(F)cccc1NCCNc1nc2ccccc2o1", "inhibition": "-5.14%"}, {"smiles": "Cc1cc(N2CCCC2)ccc1NC(=O)c1cccc(NC(=O)OC(C)(C)C)c1", "inhibition": "20.1%"}, {"smiles": "Fc1ccc(-c2nnc(SCc3cc(Cl)c4c(c3)OCCO4)o2)cc1", "inhibition": "95.4% (active)"}, {"smiles": "COc1cc(C(=O)N2CCOC(COc3cccc(C(F)(F)F)c3)C2)ccc1F", "note": "(stereo not given)", "inhibition": "62.2% (active)"}]}]}
